# Measurements: PubChem BioAssay (NCI)
# Values joined by “and” are separate entries in the source; they are usually repeats but may differ in a detail not shown here. Equal values may be shown once. This is part of a sample that, as a whole, favours compounds with a hit. Of some 83,000 tested, about 20% had one in any assay.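 Cell lines were cultured in 96-well plates, exposed to a single compound concentration, and assessed for percent growth 48 hours later.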 Unmarked numbers belong to inactive results. Active and inactive are the calls of the source. Rule for the calls: active = growth percent below 10; inactive = the rest.
# Legend:
# Experiment in all cases: NCI-60 one-dose screen, 48 h (100 = growth as untreated, 0 = no growth, -100 = all killed)
# HCT-15 colon = details: 10 µM
# HT29 colon = details: 10 µM
# SNB-75 CNS = details: 10 µM
# SNB-19 CNS = details: 10 µM
# U251 CNS = details: 10 µM
# PC-3 prostate = details: 10 µM
# SK-MEL-5 melanoma = details: 10 µM
# UACC-62 melanoma = details: 10 µM unless noted
# LOX IMVI melanoma = details: 10 µM
# SK-MEL-28 melanoma = details: 10 µM
# SK-MEL-2 melanoma = details: 10 µM
# SN12C renal = details: 10 µM
# UO-31 renal = details: 10 µM
# ACHN renal = details: 10 µM
# CAKI-1 renal = details: 10 µM
# A498 renal = details: 10 µM
# HL-60(TB) leukemia = details: 10 µM
# TK-10 renal = details: 10 µM unless noted
# CCRF-CEM leukemia = details: 10 µM
# EKVX NSCLC = details: 10 µM
Compound,growth (HCT-15 colon),growth (HT29 colon),growth (SNB-75 CNS),growth (SNB-19 CNS),growth (U251 CNS),growth (PC-3 prostate),growth (SK-MEL-5 melanoma),growth (UACC-62 melanoma),growth (LOX IMVI melanoma),growth (SK-MEL-28 melanoma),growth (SK-MEL-2 melanoma),growth (SN12C renal),growth (UO-31 renal),growth (ACHN renal) [%],growth (CAKI-1 renal),growth (A498 renal),growth (HL-60(TB) leukemia),growth (TK-10 renal),growth (CCRF-CEM leukemia),growth (EKVX NSCLC) [%]
CN(CCCl)c1ccc(/C=C/C2=[N+](C)c3ccccc3C2(C)C)cc1,101%,5.58% (active),38.9%,42.5%,13.1%,5.9% (active),21.8%,31.6%,16.9%,40.1%,46%,1.3% (active),87.3%,85.2,102%,66.3%,-29.5% (active),,,
Oc1c(Cl)cc(Cl)c2ccccc12.[Cu+2],99.5%,92.5%,91%,121%,108%,88.4%,90.5%,109%,37.7%,116%,86.1%,99%,49%,91.9,96.4%,106%,92%,119%,48.5%,
N#CCc1ccccc1,102%,114%,105%,98.6%,95.8%,96.9%,99.4%,102%,94.1%,106%,99.9%,99.6%,93%,108,104%,,105%,,97.3%,
C[C@]12CC[C@H]3[C@@H](CCC4=CC(=O)CC[C@@H]43)[C@@H]1CC[C@@H]2OC(=O)N(CCCl)N=O,66.8%,59%,50.1%,34.5%,30.6%,43.1%,51.3%,20.6%,39.3%,90.2%,27.4%,23.2%,40.8%,13,27.4%,58%,-22.6% (active),87.6%,11%,
CN(C)CC1(N)C(=O)NC(=O)NC1=O,102%,99.6%,89.7%,102%,96.3%,93.5%,95.1%,97.5%,104%,95.1%,101%,96.8%,96.3%,101,96.4%,54.9%,97.5%,,99.1%,
O=C(CCl)Nc1ccc(Cl)cc1,37.2%,41.2%,62.4%,79.1%,0.303% (active),62.9%,30.3%,47.1%,38.3%,69.5%,,35.8%,79.7%,62.4,-7.72% (active),113%,66.3%,,26.3%,101
COc1cc2c(cc1OC)C13CCN4CC5=CCOC6CC(=O)N2C1C6C5CC43 (stereo unspecified),103% and 109%,122% and 111%,97.8% and 111%,105% and 111%,98% and 98.4%,94.8% and 40%,92.9% and 91.1%,104% and 88.1%,101% and 97.4%,114% and 105%,116% and 77.5%,97.3% and 91.3%,87.9% and 92.8%,,103% and 104%,108% and 87.2%,127% and 80.1%,112% and 138%,100% and 76.3%,
